# Data: the supplement of paper PMC10849652
# The full data set covers some 7,900 targets. This sample favours those with a hit. About 0.6% of all pairs of compound and target were hits. Unmarked numbers belong to inactive results.
# What was measured:
# Assay in all cases: log2 fold change, soluble protein after heating vs DMSO (PISA); higher = thermal stabilisation; K562 cells, 10 uM, 30 min; active = over 0.2 and 3.5 SD of the protein, either way, in both replicates (recomputed)
# saracatinib = compound: CN1CCN(CCOc2cc(OC3CCOCC3)c3c(Nc4c(Cl)ccc5c4OCO5)ncnc3c2)CC1 [saracatinib]
# In short: (§1)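 K562 cells at 2×10^6 cells/mL were treated with 10 μM compound for 30 min. Aliquots were heated for 3 min across 48°C-58°C, pooled, and extracted in PBS with 0.5% NP-40 at 4°C; soluble protein was the supernatant after 21,000xg for 90 min. Soluble protein was quantified by TMTpro 16plex LC-MS/MS with channel sums equalised, and reported as log2 fold change in thermal stability against DMSO controls, with values from duplicates.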
# sotrastaurin = compound: CN1CCN(c2nc(C3=C(c4c[nH]c5ccccc45)C(=O)NC3=O)c3ccccc3n2)CC1 [sotrastaurin]
# In short: as §1
# alvocidib = compound: CN1CC[C@H](c2c(O)cc(O)c3c(=O)cc(-c4ccccc4Cl)oc23)[C@H](O)C1 [alvocidib]
# In short: as §1
# Tubastatin A = compound: CN1CCc2c(c3ccccc3n2Cc2ccc(C(=O)NO)cc2)C1 [Tubastatin A]
# In short: as §1
# [1] = compound: CNC(=O)C1=CC=CC=C1NC2=NC(=NC=C2Cl)NC3=C(C=C(C=C3)N4CCOCC4)OC
# In short: as §1
# defactinib = compound: CNC(=O)c1ccc(Nc2ncc(C(F)(F)F)c(NCc3nccnc3N(C)S(C)(=O)=O)n2)cc1 [defactinib]
# In short: as §1
# rucaparib = compound: CNCc1ccc(-c2[nH]c3cc(F)cc4c3c2CCNC4=O)cc1 [rucaparib]
# In short: as §1
# [2] = compound: CNc1nc(-c2ccc3c(N)n[nH]c3c2)cc(N2C[C@@H](C(=O)NC3CCCCC3)CC[C@H]2C)n1
# In short: as §1
# encorafenib = compound: COC(=O)N[C@@H](C)CNc1nccc(-c2cn(C(C)C)nc2-c2cc(Cl)cc(NS(C)(=O)=O)c2F)n1 [encorafenib]
# In short: as §1
# [3] = compound: COC(=O)[C@H](CCSC)NC(=O)C1=C(C=C(C=C1)NC[C@H](CS)N)C2=CC=CC=C2
# In short: as §1
# UniProt P51668, sequence (P51668 whole entry, looked up): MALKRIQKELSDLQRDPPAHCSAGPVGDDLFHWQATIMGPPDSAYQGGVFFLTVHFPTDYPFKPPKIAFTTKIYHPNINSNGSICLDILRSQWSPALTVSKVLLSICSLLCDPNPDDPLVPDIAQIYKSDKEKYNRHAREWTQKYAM
# UniProt Q9UL33, sequence (Q9UL33 whole entry, looked up): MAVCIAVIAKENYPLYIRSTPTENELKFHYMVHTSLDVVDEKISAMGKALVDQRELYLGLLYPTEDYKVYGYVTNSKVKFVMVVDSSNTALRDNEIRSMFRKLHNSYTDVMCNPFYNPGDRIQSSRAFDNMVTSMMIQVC
# UniProt P07951, sequence (P07951 whole entry, looked up): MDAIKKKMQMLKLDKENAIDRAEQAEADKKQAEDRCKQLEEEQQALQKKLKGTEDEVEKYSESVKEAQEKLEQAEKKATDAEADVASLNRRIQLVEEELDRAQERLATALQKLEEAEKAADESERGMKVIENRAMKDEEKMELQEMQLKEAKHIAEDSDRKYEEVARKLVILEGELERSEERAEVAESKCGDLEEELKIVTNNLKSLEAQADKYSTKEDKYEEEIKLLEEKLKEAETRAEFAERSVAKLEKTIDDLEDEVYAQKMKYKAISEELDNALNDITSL
# UniProt Q9Y2I8, sequence (Q9Y2I8 whole entry, looked up): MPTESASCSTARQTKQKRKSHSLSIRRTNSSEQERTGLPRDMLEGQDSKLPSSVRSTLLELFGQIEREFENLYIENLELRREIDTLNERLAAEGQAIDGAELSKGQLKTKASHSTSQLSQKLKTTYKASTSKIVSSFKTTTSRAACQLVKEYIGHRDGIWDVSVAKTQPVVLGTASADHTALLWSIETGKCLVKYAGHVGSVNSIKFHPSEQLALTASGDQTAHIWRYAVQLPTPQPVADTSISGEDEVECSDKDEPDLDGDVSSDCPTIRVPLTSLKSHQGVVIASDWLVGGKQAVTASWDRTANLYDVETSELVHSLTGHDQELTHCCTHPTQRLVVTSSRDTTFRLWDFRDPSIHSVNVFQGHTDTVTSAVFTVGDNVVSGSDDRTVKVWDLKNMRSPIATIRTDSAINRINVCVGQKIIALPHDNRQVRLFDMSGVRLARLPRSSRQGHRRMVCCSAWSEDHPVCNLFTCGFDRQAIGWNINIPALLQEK
# UniProt Q9BZI7, sequence (Q9BZI7 whole entry, looked up): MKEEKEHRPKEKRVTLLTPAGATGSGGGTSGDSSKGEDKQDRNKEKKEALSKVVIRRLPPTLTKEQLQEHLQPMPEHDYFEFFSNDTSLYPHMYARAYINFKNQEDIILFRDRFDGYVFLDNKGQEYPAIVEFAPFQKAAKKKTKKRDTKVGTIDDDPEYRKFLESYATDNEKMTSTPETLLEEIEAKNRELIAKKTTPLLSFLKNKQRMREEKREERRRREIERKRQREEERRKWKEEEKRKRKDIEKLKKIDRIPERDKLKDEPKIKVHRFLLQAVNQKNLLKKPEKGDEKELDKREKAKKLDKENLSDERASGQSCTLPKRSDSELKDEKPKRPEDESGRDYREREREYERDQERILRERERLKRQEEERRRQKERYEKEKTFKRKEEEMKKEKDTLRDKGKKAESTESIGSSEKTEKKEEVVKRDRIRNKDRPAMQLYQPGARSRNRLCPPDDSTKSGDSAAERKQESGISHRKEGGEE
# UniProt O43156, sequence (O43156 whole entry, looked up): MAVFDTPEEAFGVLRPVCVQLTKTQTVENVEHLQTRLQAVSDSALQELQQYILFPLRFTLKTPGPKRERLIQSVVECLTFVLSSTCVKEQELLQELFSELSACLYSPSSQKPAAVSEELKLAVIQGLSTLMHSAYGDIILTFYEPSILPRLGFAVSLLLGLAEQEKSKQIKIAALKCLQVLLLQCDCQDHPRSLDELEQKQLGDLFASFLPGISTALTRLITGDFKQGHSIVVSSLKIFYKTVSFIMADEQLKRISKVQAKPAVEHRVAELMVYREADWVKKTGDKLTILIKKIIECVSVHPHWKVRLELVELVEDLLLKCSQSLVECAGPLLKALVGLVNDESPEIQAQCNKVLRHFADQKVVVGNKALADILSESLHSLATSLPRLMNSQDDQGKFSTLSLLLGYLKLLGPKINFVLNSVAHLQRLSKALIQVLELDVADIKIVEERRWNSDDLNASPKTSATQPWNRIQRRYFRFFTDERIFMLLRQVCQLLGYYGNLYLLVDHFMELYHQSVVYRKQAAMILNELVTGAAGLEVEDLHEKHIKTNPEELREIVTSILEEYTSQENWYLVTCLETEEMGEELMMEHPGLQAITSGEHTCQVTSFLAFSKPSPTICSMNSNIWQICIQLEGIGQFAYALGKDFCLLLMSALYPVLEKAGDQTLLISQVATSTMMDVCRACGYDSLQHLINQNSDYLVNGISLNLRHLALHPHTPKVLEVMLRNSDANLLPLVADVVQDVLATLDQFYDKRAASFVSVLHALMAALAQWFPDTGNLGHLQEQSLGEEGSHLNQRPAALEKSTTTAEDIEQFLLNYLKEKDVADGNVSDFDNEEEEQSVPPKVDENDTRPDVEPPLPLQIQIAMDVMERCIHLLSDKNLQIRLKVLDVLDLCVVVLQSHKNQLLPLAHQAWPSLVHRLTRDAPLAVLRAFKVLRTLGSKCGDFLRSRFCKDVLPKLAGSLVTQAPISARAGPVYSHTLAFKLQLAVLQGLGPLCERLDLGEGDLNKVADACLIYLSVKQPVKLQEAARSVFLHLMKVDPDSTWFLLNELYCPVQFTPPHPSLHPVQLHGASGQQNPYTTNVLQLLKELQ
# UniProt O95379, sequence (O95379 whole entry, looked up): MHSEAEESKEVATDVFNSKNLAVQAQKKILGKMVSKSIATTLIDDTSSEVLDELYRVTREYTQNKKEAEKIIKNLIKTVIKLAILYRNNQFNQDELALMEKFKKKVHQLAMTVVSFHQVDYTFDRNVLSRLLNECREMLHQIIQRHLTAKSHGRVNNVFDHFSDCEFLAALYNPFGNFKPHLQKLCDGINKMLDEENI
# UniProt Q9Y5Z9, sequence (Q9Y5Z9 whole entry, looked up): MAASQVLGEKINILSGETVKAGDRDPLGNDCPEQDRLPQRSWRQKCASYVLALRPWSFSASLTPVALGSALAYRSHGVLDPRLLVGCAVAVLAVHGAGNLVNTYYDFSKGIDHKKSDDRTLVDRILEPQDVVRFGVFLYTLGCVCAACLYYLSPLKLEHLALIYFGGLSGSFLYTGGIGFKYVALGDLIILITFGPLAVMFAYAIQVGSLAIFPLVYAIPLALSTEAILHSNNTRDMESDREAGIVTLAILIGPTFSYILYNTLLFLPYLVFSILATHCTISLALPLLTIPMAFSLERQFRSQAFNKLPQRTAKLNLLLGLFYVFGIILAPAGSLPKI
# UniProt Q92890, sequence (Q92890 whole entry, looked up): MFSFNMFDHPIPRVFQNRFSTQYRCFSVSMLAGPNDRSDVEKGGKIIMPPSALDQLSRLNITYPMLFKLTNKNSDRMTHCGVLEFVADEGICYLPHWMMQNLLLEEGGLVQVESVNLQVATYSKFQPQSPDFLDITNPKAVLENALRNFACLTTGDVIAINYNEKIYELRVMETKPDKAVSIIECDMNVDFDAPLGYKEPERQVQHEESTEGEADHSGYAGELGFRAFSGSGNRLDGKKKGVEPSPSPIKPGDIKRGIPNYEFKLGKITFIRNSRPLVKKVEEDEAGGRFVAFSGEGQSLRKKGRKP
# UniProt Q9P0T7, sequence (Q9P0T7 whole entry, looked up): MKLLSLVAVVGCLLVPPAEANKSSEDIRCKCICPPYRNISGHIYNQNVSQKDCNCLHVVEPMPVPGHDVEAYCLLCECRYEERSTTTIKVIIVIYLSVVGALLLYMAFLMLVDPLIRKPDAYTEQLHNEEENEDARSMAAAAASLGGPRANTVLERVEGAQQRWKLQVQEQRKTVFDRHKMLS
# UniProt Q8NCE0, sequence (Q8NCE0 whole entry, looked up): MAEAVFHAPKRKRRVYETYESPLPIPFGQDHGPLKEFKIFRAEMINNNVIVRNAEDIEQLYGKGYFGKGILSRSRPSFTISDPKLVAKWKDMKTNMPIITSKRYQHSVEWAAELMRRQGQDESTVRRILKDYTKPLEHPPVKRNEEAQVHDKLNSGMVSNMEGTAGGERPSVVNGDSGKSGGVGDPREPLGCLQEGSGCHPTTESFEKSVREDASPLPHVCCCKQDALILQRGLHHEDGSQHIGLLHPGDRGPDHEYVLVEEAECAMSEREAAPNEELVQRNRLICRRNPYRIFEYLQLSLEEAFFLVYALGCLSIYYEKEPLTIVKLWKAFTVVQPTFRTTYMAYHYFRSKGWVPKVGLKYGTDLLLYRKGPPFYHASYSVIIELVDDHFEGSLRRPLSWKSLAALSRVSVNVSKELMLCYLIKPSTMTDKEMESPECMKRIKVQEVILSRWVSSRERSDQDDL
# UniProt Q86WV6, sequence (Q86WV6 whole entry, looked up): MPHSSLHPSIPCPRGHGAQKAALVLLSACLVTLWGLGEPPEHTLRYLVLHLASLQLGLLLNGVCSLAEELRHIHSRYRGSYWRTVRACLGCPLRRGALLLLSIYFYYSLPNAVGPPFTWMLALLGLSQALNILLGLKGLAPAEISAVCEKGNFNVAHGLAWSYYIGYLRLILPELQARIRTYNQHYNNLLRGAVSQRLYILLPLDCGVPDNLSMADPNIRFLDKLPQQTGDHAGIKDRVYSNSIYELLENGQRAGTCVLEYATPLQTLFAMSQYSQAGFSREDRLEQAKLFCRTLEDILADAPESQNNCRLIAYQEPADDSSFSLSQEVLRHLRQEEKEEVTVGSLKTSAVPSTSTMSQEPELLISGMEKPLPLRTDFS
# UniProt P51809, sequence (P51809 whole entry, looked up): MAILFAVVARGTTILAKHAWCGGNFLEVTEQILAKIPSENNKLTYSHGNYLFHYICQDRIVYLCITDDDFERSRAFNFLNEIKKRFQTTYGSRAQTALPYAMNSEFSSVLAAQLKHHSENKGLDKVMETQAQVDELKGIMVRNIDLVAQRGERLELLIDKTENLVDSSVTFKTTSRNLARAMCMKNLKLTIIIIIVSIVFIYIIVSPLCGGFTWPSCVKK
# UniProt Q86SZ2, sequence (Q86SZ2 whole entry, looked up): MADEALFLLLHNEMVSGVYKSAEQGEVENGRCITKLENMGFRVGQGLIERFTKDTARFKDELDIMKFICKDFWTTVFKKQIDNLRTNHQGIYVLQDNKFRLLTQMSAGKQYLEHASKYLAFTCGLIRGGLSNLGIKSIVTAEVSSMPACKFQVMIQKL
Target,log2 fold change (saracatinib),log2 fold change (sotrastaurin),log2 fold change (alvocidib),log2 fold change (Tubastatin A),log2 fold change [1],log2 fold change (defactinib),log2 fold change (rucaparib),log2 fold change [2],log2 fold change (encorafenib),log2 fold change [3]
UBIAD1 (UniProt Q9Y5Z9),0.003,0.208,0.021,-0.078,0.054,0.002,0.473 (active),-0.053,-0.035,-0.039
TNFAIP8 isoform 4 (UniProt O95379),0.009,-0.125,-0.072,0.083,-0.046,-0.033,-0.04,-0.064,-0.016,-0.015
WDCP (UniProt Q9H6R7),-0.039,-0.034,0.054,-0.032,0,-0.016,0.14,-0.02,0.043,-0.006
WASHC3 (UniProt Q9Y3C0),0.055,0.026,0.077,0.054,0.004,-0.02,-0.022,-0.02,-0.005,0.008
TRMT10A (UniProt Q8TBZ6),-0.028,-0.024,-0.12,-0.038,0.054,-0.06,0.016,0.032,0.026,0.036
TMEM161B (UniProt Q8NDZ6),0.048,0.037,-0.037,-0.007,-0.043,-0.061,0.013,-0.049,-0.023,-0.05
USP24 (UniProt Q9UPU5),0.033,0.092,-0.061,-0.143,0.034,-0.079,-0.03,0.278,0.048,-0.034
TMEM9 (UniProt Q9P0T7),0.051,-0.025,-0.068,0.016,0.004,-0.014,0.003,0.033,0.033,0.004
TMEM173 (UniProt Q86WV6),-0.002,-0.023,-0.07,0.03,0.014,-0.055,-0.078,0.034,0.062,-0.005
TUBAL3 (UniProt A6NHL2),-0.074,-0.054,0.058,-0.003,-0.125,-0.069,-0.51 (active),0.067,0.187,-0.057
UBE2J2 isoform 3 (UniProt Q8N2K1),0.07,0.044,-0.226,0.091,-0.114,-0.061,0.081,0.055,0.014,-0.053
WDR37 isoform 2 (UniProt Q9Y2I8),-0.094,-0.01,0.207,-0.019,-0.077,0,0.064,-0.108,0.084,-0.007
TRAPPC2L (UniProt Q9UL33),-0.07,-0.101,-0.015,0.011,-0.376 (active),-0.032,0.03,-0.026,0.012,-0.042
VPS52 (UniProt Q8N1B4),-0.012,-0.107,-0.061,0.074,-0.047,-0.031,0.121,-0.01,0.02,-0.072
TMTC3 (UniProt Q6ZXV5),-0.03,0.028,0.009,0.009,0.012,0.009,0.022,0.006,0.028,-0.019
UPF3B (UniProt Q9BZI7),-0.099,0.002,0.423,0.114,0.045,0.413,0.286,0.035,0.108,0.007

Target,log2 fold change (saracatinib),log2 fold change (sotrastaurin),log2 fold change (alvocidib),log2 fold change (Tubastatin A),log2 fold change [1],log2 fold change (defactinib),log2 fold change (rucaparib),log2 fold change [2],log2 fold change (encorafenib),log2 fold change [3]
TPM2 (UniProt P07951),0.177,-0.033,-0.078,-0.012,0.004,0.042,-0.027,-0.026,-0.006,0.102
UBA1 (UniProt P22314),-0.048,-0.17,-0.127,-0.052,0.015,-0.058,-0.019,0.055,0.149,-0.057
TMEM263 (UniProt Q8WUH6),0.027,-0.046,0.025,-0.049,-0.161,0.007,-0.031,-0.057,0.015,-0.015
TOE1 (UniProt Q96GM8),0.025,-0.016,0.221,0.031,0.122,0.193,-0.066,0.05,0.017,0.05
UFD1 isoform 1 (UniProt Q92890),0.008,0.005,-0.021,0.027,-0.022,-0.013,-0.02,-0.054,-0.004,0
VAMP7 (UniProt P51809),0.029,0.012,-0.019,-0.001,0.03,-0.028,-0.027,-0.022,0.029,-0.011
USP7 (UniProt Q93009),-0.087,-0.083,-0.147,0.023,-0.106,-0.104,0.03,0.152,0.057,-0.06
TNFRSF8 (UniProt P28908),0.037,0.092,-0.013,0.031,-0.013,-0.034,0.012,0.04,-0.046,-0.02
UBE3D (UniProt Q7Z6J8),0.027,-0.007,-0.059,-0.043,-0.058,-0.003,0.161,-0.064,0.005,-0.108
UBE2D1 (UniProt P51668),0.03,0.056,-0.055,-0.058,-0.035,-0.016,0.006,-0.105,0.01,-0.047
UBE4B isoform 4 (UniProt O95155),0.018,-0.038,-0.104,0.016,0.02,-0.071,-0.077,-0.058,0.01,-0.001
TSEN2 (UniProt Q8NCE0),-0.014,-0.186,-0.044,-0.024,-0.042,-0.009,0.007,-0.005,-0.068,-0.049
TTI1 (UniProt O43156),-0.065,-0.128,0.017,-0.007,-0.058,-0.046,0.237,0.053,0.068,0.004
WDR47 (UniProt O94967),-0.019,-0.008,-0.002,0.039,0.035,0.052,-0.071,-0.041,0.045,-0.087
TRAPPC6B (UniProt Q86SZ2),0.035,-0.068,-0.055,0.031,-0.034,-0.046,0.012,0.008,-0.02,0.022
